Bioassay records from PubChem BioAssay.
AmpC nodet inh – inhibitors of E. coli AmpC beta-lactamase without detergent; actives 1.8% (n = 71,000); AmpC nitrocefin hydrolysis, absorbance 480 nm, no detergent; AID 585; Potency, µM (titrated, usually from 28.7 µM)
Target sequence (P00811 whole entry, looked up): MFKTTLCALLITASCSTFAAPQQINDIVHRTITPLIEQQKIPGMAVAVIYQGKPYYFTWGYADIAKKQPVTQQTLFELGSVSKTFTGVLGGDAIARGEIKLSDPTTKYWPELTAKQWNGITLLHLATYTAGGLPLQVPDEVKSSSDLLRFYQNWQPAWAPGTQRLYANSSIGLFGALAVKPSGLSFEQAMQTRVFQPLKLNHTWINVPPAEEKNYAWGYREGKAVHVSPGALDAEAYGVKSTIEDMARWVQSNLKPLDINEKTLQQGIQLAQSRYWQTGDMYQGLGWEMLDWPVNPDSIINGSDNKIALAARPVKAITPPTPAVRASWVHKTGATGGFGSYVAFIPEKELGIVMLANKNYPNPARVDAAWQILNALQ
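AmpC, 20 mM phosphate pH 7.0; 15 min cpd preinc, RT; start with nitrocefin (800 uM stock); A480 kinetic read, 20 s intervals, 4 min. No-enzyme wells = negative control.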
AmpC inh det – AmpC beta-lactamase inhibition, detergent assay | P00811 | purified AmpC, nitrocefin hydrolysis with detergent | Potency, µM (titrated, usually from 28.7 µM) | actives 0.09% (n = 71,000) | AID 584; active means well fitted curve in the direction sought with a large enough effect; inconclusive means small, poorly fitted or top-dose-only effect
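E. coli AmpC (5.3 nM) in 20 mM phosphate pH 7.0 with 0.01% Triton X-100, preincubated 15 min RT with compound; nitrocefin (2 uL of 800 uM stock) hydrolysis followed by 480 nm absorbance every 20 s over 4 min.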
LT uptake inh – anthrax lethal toxin internalization inhibition; actives 0.67% (n = 70,000); AID 912; Potency, µM (series often up to 40 µM), usual class: inhibitors; Cells, anthrax lethal toxin internalization, FRET ratio (460/530); further: nearly all actives have a fitted effect of over 50% in size
SmPrx2 inh – inhibitors of Schistosoma mansoni peroxiredoxin 2. S. mansoni Prx2 activity coupled to TGR/GSH (TGR is thioredoxin glutathione reductase), NADPH fluorescence loss, qHTS. Potency, µM. actives 0.07% (n = 65,000). AID 448
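Purified S. mansoni TGR and Prx2 in pH 7.4 phosphate buffer with EDTA and Tween-20 were preincubated with compounds for 15 min. Further NADPH/GSH was added, then a 2.5 mM H2O2 aliquot initiated turnover, followed kinetically by NADPH fluorescence.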
Each line names hits and unclear results; the compound was inactive in the other large screens; [ ] = dose if it differs, or a comment. The list is not random: actives were taken first. Their share in the collection is about 2.4%. Unless noted, the call rests on the fitted dose curve.

CCn1c(=O)c2cc(C(=O)N3CCCC3)sc2c2ccccc21	AmpC nodet inh 3.98µM[single pt active]
CCCC/C(C)=C/[C@@H](NP(=O)(c1ccccc1)c1ccccc1)c1ccccc1	LT uptake inh 10µM (no result: SmPrx2 inh)
O=c1c(-c2cc(F)cc(F)c2)nc2cnc(N3CCNCC3)nc2n1Cc1cccs1	LT uptake inh inconclusive
CCN1CCCC1CNC(=O)c1cc2c(-c3cccc(OC)c3)nn(C)c2s1 (centres undefined)	LT uptake inh 16µM
Cc1ccc(CNC(=O)c2cc3c(-c4ccc(Cl)cc4)nn(C)c3s2)o1	AmpC nodet inh 4µM[single pt active]
O=C(Oc1cc2oc(=O)c3c(c2cc1Cl)CCCC3)c1ccco1	LT uptake inh inconclusive, SmPrx2 inh 19
COC(=O)[C@@H]1C[C@H]1[C@@H](NC(=O)Oc1ccc(F)cc1)c1ccccc1	none
C[C@@]12CC[C@H](O[C@@H]3O[C@H](CO)[C@@H](O)[C@H](O)[C@@H]3O)C[C@@H]1CC[C@H]1[C@H]2CC[C@@]2(C)[C@@H](C3=CCOC3=O)CC[C@]12O	none
COc1cccc(C2C(C)CCC3C(=O)N(C)C(C(C)C)C(=O)N32)c1 (centres undefined)	none (no result: AmpC nodet inh, AmpC inh det, SmPrx2 inh)
Nc1nc2c(c(=O)[nH]1)N[C@H](CCNc1ccc(C(=O)O)cc1)CN2	none
CCn1ccnc1C(O)c1cccc(OC)c1OC (centres undefined)	AmpC nodet inh 4µM[single pt active]
Cc1ccc(S(=O)(=O)Cc2ccc(C(=O)N3CCN(Cc4ccccc4)CC3)o2)cc1	none
CC(=O)c1ccc(OCC(O)CN2C(C)(C)CC(O)CC2(C)C)cc1 (centres undefined)	AmpC nodet inh 3.98µM[single pt active]
CC(=O)OC[C@H]1O[C@@H](O/N=C(\C)CCN2CCCCc3nc(C)c(C)cc32)[C@H](OC(C)=O)[C@@H](OC(C)=O)[C@H]1OC(C)=O	none (no result: AmpC nodet inh, AmpC inh det, SmPrx2 inh)
COC(=O)CSc1nc2ccc(NC(=O)CSc3nnnn3Cc3ccccc3)cc2s1	AmpC nodet inh inconclusive, LT uptake inh 5µM (no result: SmPrx2 inh)
COc1cccc(-c2nn(C)c3sc(C(=O)NCc4ccco4)cc23)c1	none
Nc1nc(C(=O)O)c(N=Nc2ccccc2)c(=O)[nH]1	none
Cc1c(NC(=O)NCCN2C(=O)C3C4C=CC(C4)C3C2=O)c(=O)n(-c2ccccc2)n1C (centres undefined)	AmpC nodet inh 4µM[single pt active]
CCOc1ccc(-n2c(Cc3cc(=O)[nH]c(=O)[nH]3)nnc2SCC(=O)OC)cc1	AmpC nodet inh 4µM[single pt active]
N[C@H](Cn1cc(I)c(=O)[nH]c1=O)C(=O)O	LT uptake inh inconclusive
Nc1nc2c(s1)CCc1c-2cnn1-c1ccccc1	LT uptake inh 10µM
CCCCOc1ccc(S(=O)(=O)n2c(C)nc3ccccc32)cc1	LT uptake inh inconclusive
COc1cccc(NC2SC(=O)N(c3ccccc3)C2=O)c1 (centres undefined)	AmpC nodet inh 4µM[single pt active]
O=C(c1ccc(CS(=O)(=O)c2ccc(Br)cc2)o1)N1CCCC1	AmpC nodet inh 4µM[single pt active]
O=C(c1ccc(CSCc2ccccc2F)o1)N1CCN(c2ccc(N3CCOCC3)nn2)CC1	LT uptake inh 7.9µM
CC(C)NC(=O)c1cc2c(-c3ccc(Cl)cc3)nn(C)c2s1	AmpC nodet inh 0.79µM[single pt active]
CCCSCCCNC(=O)CC1Oc2ccccc2NC1=O (centres undefined)	AmpC nodet inh 4µM[single pt active]
CC(=O)NCCNc1ccnc(-c2ccccc2C)n1	none
Cc1ccc(-n2nc(-c3ccc(N)cc3)cc2N)cc1	AmpC nodet inh 3.2µM[single pt active], LT uptake inh inconclusive
COc1cccc(-c2ccc3ncnc(NCc4ccccc4)c3c2)c1	LT uptake inh inconclusive
CCN1CCN(C(=O)c2cc3c(s2)-c2ccccc2S(=O)(=O)C3)CC1	AmpC nodet inh 3.98µM[single pt active]
COc1ccc(CCNc2ncnc3c2oc2ccccc23)cc1OC	LT uptake inh inconclusive
O=C(c1ccco1)N1CCN(C(=O)c2cc3c(s2)-c2ccccc2OC3)CC1	none
Cc1ccc2c(c1)NC(=O)C(CC(=O)NCCCN1CCCCC1)O2 (centres undefined)	none
Cc1ccc2c(c1)NC(=O)C(CC(=O)NCCN(C)C)O2 (centres undefined)	AmpC nodet inh 3.2µM[single pt active]
Cc1c(NC(=O)c2ccc(N3C(=O)C4C5C=CC(C5)C4C3=O)cc2)c(=O)n(-c2ccccc2)n1C (centres undefined)	LT uptake inh inconclusive
COCc1cc(C)nc(N2CCN(c3ccccc3)CC2)c1C#N	LT uptake inh 10µM
O=C=Nc1ccc(Cl)c(Cl)c1	AmpC nodet inh inconclusive, LT uptake inh 15.8µM (no result: SmPrx2 inh)
Cc1cc(Cc2c(C)c(C)c(Cc3cc(C)cc(C(C)(C)C)c3O)c(C)c2C)c(O)c(C(C)(C)C)c1	none
Cc1ccc(S(=O)(=O)NCCn2c(C)cc3ccccc32)cc1	AmpC nodet inh 16µM[single pt active]
CCOC(=O)c1c(NC(=O)c2noc3c2CCCC3)sc2c1CCCC2	none
Cc1cc(NC(=O)C2CCCN(S(=O)(=O)c3c(C)noc3C)C2)n[nH]1 (centres undefined)	AmpC nodet inh 4µM[single pt active], LT uptake inh inconclusive
O=C1c2ccccc2CC[C@H]1CNCCc1ccc(O)cc1	LT uptake inh inconclusive
N#Cc1c(-c2ccccc2)no[n+]1[O-]	SmPrx2 inh 8.68
COc1ccc(OC)c(NS(=O)(=O)c2ccc(NC(=O)C3COc4ccccc4O3)cc2)c1 (centres undefined)	AmpC nodet inh 10µM, LT uptake inh inconclusive (no result: SmPrx2 inh)
C[C@@H]1CN(CCCn2c3ccccc3c3ccccc32)C[C@H](C)N1	LT uptake inh 32µM
C/C(CCC(=O)OC[C@@H]1O[C@H](C#Cc2ccccc2)C=C[C@@H]1Oc1ccc(C)cc1)=N/O[C@@H](C)CN1CCCc2nc(C)c(C)cc21	none (no result: AmpC nodet inh, AmpC inh det, SmPrx2 inh)
CCCc1cc(C(=O)Nc2ccc(C)cc2)no1	AmpC nodet inh 4µM[single pt active], LT uptake inh inconclusive
O=C(Nc1ccc(-c2noc(CCc3ccccc3)n2)cc1)c1cccnc1	LT uptake inh 10µM
COCCn1c(=O)cnc2cnc(N3CCN(C)CC3)nc21	none
Cn1cnnc1SCC(=O)Nc1sc2c(c1C(N)=O)CCC2	AmpC nodet inh 10µM, LT uptake inh inconclusive
COc1cccc(-c2nc(NCc3ccccc3)c3ccccc3n2)c1	none
Cc1cc(=O)n2nc(N3CCC(C(=O)NC4CCCc5ccccc54)CC3)sc2n1 (centres undefined)	none
O=c1c(O)c(-c2cc(O)c(O)c(O)c2)oc2cc(O)cc(O)c12	AmpC nodet inh 10µM, LT uptake inh inconclusive
N[C@H](C(=O)O)c1cccc(O)c1	LT uptake inh inconclusive
CCCN1CCC[C@H](c2cccc(C#N)c2)C1	none
CCN1CCCC1CNC(=O)c1cc2c(-c3ccc(Cl)cc3)nn(C)c2s1 (centres undefined)	AmpC nodet inh 4µM[single pt active], LT uptake inh 4µM
CCOC(=O)c1cc(-c2ccccc2)n(CC(=O)O)c1C	none
CC(C)CCn1c(SCC#N)nc2c(sc3ccccc32)c1=O	none
O=C(C1CCC(CNc2c(N3CCCCC3)c(=O)c2=O)CC1)N1CCN(c2ccccn2)CC1 (centres undefined)	AmpC nodet inh 4µM[single pt active]
CC(=O)N1CCC2(CCCN(C(=O)Nc3cccc(C#N)c3)C2)CC1	LT uptake inh inconclusive
Cc1ccc(OCc2nc(-c3ccccc3)no2)c(C)c1	LT uptake inh inconclusive (no result: SmPrx2 inh)
N#CC(C#N)=NNc1ccc(OC(F)(F)F)cc1	LT uptake inh 0.5µM (no result: AmpC nodet inh, AmpC inh det, SmPrx2 inh)
